Measured values: PubChem BioAssay (EPA / NIEHS)
The source made the active and inactive calls. How the source made its calls: active means hit-call score of the fitted dose curve at least 0.9, where 1 is the maximum; inactive means score below 0.9.

Each compound was assayed on Matrix Metallopeptidase 1 (MMP1), MMP1 (gene 4312) (assay: BSK_hDFCGF_MMP1: BioMAP Diversity Plus: hDFCGF Assay for Matrix Metallopeptidase 1 (MMP1) Biomarker Activity (AID 2283064)). Conditions: primary human foreskin fibroblasts; actives raise or lower the signal.
How it was run: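 ELISA read-out of MMP1 from human foreskin fibroblasts (primary skin cells), 24 h post-dose. Gain or loss of signal was fitted bidirectionally versus DMSO negative control; cytotoxicity was checked by SRB in parallel cultures.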

**Q.** `Cc1c(-c2cccnc2)c2ccccc2n1CCCCC(=O)O` was tested. Which outcome did it give?
**A.** Its outcome is “inactive”.

**Q.** How did the outcome turn out when `CC[C@H]1CC[C@H](NCc2cc3c(cc2OC)[C@H]2C[C@H]2C(=O)N3C)[C@H](c2ccccc2)N1` was run?
**A.** The outcome was “inactive”.

**Q.** With `CCOCCOCCOCCO` as the compound, how does the outcome read?
**A.** Its outcome is “inactive”.

**Q.** With `Cn1c(=O)cc(Oc2ccc(F)cc2F)c2cnc(NCC(C)(C)O)nc21` as the compound, how does the AC50 read?
**A.** The AC50 was 1120 nM (active).

**Q.** Which AC50 does the source give for `CC[C@H](C)C(=O)O[C@H]1C[C@@H](C)C=C2C=C[C@H](C)[C@H](CC[C@@H]3C[C@@H](O)CC(=O)O3)[C@H]21` here?
**A.** Its AC50 is 36600 nM (active).

**Q.** With `CCN(C(=O)c1cc(C)cc(OC[C@H](C)Nc2ccncc2)c1)C(C)C` as the compound, how does the outcome read?
**A.** Its outcome is “inactive”.

**Q.** Which outcome does the source give for `Cc1ccc(S(=O)(=O)O)cc1C` here?
**A.** Its outcome is “inactive”.

**Q.** With `C[C@](N)(Cc1ccc(O)c(O)c1)C(=O)O` as the compound, how does the outcome read?
**A.** The outcome was “inactive”.

**Q.** With `CC(C)CCCCCCOC(=O)c1ccc(C(=O)OCCCCCCC(C)C)c(C(=O)OCCCCCCC(C)C)c1` as the compound, how does the outcome read?
**A.** Its outcome is “inactive”.

**Q.** `O=C(O)CCN(C1(C(=O)NO)CCCC1)S(=O)(=O)c1ccc(Oc2ccc(F)cc2)cc1` was tested. Which outcome did it give?
**A.** The outcome was “inactive”.

**Q.** Which outcome does the source give for `CC(C)CCCCCCCOC(=O)CCCCC(=O)OCCCCCCCC(C)C` here?
**A.** The outcome was “inactive”.

**Q.** Which outcome does the source give for `CNCc1ccc(NC(=O)c2c[nH]c3c2C(=O)CCC3)cc1` here?
**A.** Its outcome is “inactive”.

**Q.** With `Cc1ccc(N)cc1O` as the compound, how does the outcome read?
**A.** The outcome was “inactive”.

**Q.** With `Cc1[nH]cnc1C[C@H]1CCc2c(C)c3ccccc3n2C1=O` as the compound, how does the outcome read?
**A.** Its outcome is “inactive”.

**Q.** `CCCCC(CC)COC(=O)c1ccc(C(=O)OCC(CC)CCCC)cc1` (centres undefined) was tested. Which outcome did it give?
**A.** Its outcome is “inactive”.

**Q.** How did the outcome turn out when `CC(C)CC(C)(O)C#CC(C)(O)CC(C)C` (centres undefined) was run?
**A.** The outcome was “inactive”.

**Q.** For `O=C(O)CC(O)C(=O)O` (centres undefined), which outcome is on record?
**A.** Its outcome is “inactive”.

**Q.** For `COc1cccc(-c2ccc(/C=C\CN3CCCCCC3)cc2Cl)c1`, which AC50 is on record?
**A.** Its AC50 is 34400 nM (active).

**Q.** How did the outcome turn out when `CN(C)c1ccc(N=NS(=O)(=O)O)cc1` was run?
**A.** The outcome was “inactive”.

**Q.** With `COC(=O)CC(=O)OC` as the compound, how does the outcome read?
**A.** The outcome was “inactive”.

**Q.** Which outcome does the source give for `CCOC(=O)CC(CC(=O)OCC)(OC(C)=O)C(=O)OCC` here?
**A.** The outcome was “inactive”.

**Q.** `CC(C)=CCCC(C)=CC=O` was tested. Which outcome did it give?
**A.** The outcome was “inactive”.

**Q.** `O=C(OC[C@H]1O[C@@H](OC(=O)c2cc(O)c(O)c(OC(=O)c3cc(O)c(O)c(O)c3)c2)[C@H](OC(=O)c2cc(O)c(O)c(OC(=O)c3cc(O)c(O)c(O)c3)c2)[C@@H](OC(=O)c2cc(O)c(O)c(OC(=O)c3cc(O)c(O)c(O)c3)c2)[C@@H]1OC(=O)c1cc(O)c(O)c(OC(=O)c2cc(O)c(O)c(O)c2)c1)c1cc(O)c(O)c(OC(=O)c2cc(O)c(O)c(O)c2)c1` was tested. Which AC50 did it give?
**A.** The AC50 was 1860 nM (active).

**Q.** With `CC(C)=CCCC(C)CCO` (centres undefined) as the compound, how does the outcome read?
**A.** Its outcome is “inactive”.

**Q.** For `CCCCCCCCO`, which outcome is on record?
**A.** Its outcome is “inactive”.

**Q.** With `CC(C)=CCC/C(C)=C\CO` as the compound, how does the outcome read?
**A.** The outcome was “inactive”.

**Q.** For `Clc1nc(Cl)c(Cl)c(Cl)c1Cl`, which outcome is on record?
**A.** Its outcome is “inactive”.

**Q.** How did the outcome turn out when `CC(O)CN(CCN(CC(C)O)CC(C)O)CC(C)O` (centres undefined) was run?
**A.** The outcome was “inactive”.

**Q.** How did the AC50 turn out when `CCc1cc(SCc2sc(-c3ccc(C(F)(F)F)cc3)nc2CN2CCN(c3ccc(OC)cc3)CC2)ccc1OCC(=O)O` was run?
**A.** Its AC50 is 1800 nM (active).
